Screening data as filed in PubChem.
KB-3-1 tox – qHTS assay for MDR1-selective chemotherapeutics: Primary screen using the parental adenocarcinoma cell KB-3-1. KB-3-1 viability, CellTiter-Glo ATP luminescence, 72 h. Potency, µM (doses to about 46.1 µM), hits mostly cytotoxic. hit rate 1.4% among 400,000; note: % is set by controls: 0 for no effect and ±100 for the full control effect; nearly all actives have a fitted effect of over 60% in size
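Here the drug-naive KB-3-1 line serves as comparator for MDR sub-line selectivity; cells received compound titrations, 72 h at 37 °C, then CellTiter-Glo readout.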
ATXN2 expr inh – Primary qHTS for Inhibitors of ATXN expression. HEK-293 ATXN2-luciferase reporter, luminescence, 24 h. Potency, µM (titrated, usually from 57 µM), for the others: top-dose activity change, negative = inhibition, actives largely listed as inhibitors. hit rate 0.72% among 360,000. AID 1745845, 2022; note: % is set by controls: 0 for no effect and ±100 for the full control effect; nearly all actives have a fitted effect of over 55% in size
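qHTS (up to 57 uM final) was run with 24 h compound exposure of reporter cells at 37 °C. Each well was multiplexed: SteadyGlo luminescence measured ATXN2-luciferase expression after a fluorogenic Gly-Phe-AFC viability readout (25 uM final).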
S2 tox – Viability Counterscreen for Primary qHTS for Inhibitors of ATXN expression; S2 cells (HEK-293 line with an ATXN2-luciferase reporter) viability, CellTiter-Fluor protease fluorescence, 24 h; Potency, µM (series often up to 56.7 µM), usual class: cytotoxic; hit rate 0.49% among 400,000; AID 651635, 2014; note: nearly all actives have a fitted effect of over 40% in size
HT1080-NT tox – qHTS for induction of synthetic lethality in tumor cells producing 2HG: qHTS for the HT-1080-NT fibrosarcoma cell line. AID 686970, 2013. HT-1080-NT fibrosarcoma viability, CellTiter-Glo ATP luminescence, 48 h. hit rate 1.6% among 360,000. Potency, µM (titrated, usually from 46.1 µM), for the others: at the highest dose activity, negative = less viability, hits mostly cytotoxic;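 note: NT is the 2HG producing partner of a matched IDH1 knockdown line; 0% = DMSO-treated cells and -100% = media-only wells without cells; nearly all actives have a fitted effect of over 55% in size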
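Compounds were tested in concentration-response format on HT-1080-NT cells for 48 hours at 37 degrees C. Cell viability came from CellTiter-Glo luminescence; curves were classified by r2, response magnitude and activity.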
KB-V1 MDR tox – qHTS assay for MDR1-selective chemotherapeutics: Primary screen using the drug-selected MDR subline cells KB-V1. KB-V1 MDR cells viability, CellTiter-Glo, 72 h. Potency, µM (titrated, usually from 46.1 µM), hits mostly cytotoxic. hit rate 3.4% among 400,000; note: % is set by controls: 0 for no effect and ±100 for the full control effect; nearly all actives have a fitted effect of over 60% in size
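KB-V1 cells (P-gp-expressing MDR subline of KB-3-1) in phenol-red-free DMEM with 10% FBS were exposed to library compounds over a concentration series for 72 h at 37 degrees C. Viability read by CellTiter-Glo luminescence; concentration-effect curves fitted after normalization.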
HT1080 IDH1KD tx – qHTS for induction of synthetic lethality in tumor cells producing 2HG: qHTS for the HT-1080-IDH1KD cell line. Potency, µM (top dose mostly 46.1 µM), without a hit: at the highest dose activity, negative = toxicity, usual class: cytotoxic. hit rate 2% among 360,000. HT-1080 IDH1 knockdown viability, ATP luminescence, 48 h;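 note: 0% = DMSO wells and -100% = cell-free medium wells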
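CellTiter-Glo luminescence after 48 h compound exposure at 37 degrees C of IDH1-knockdown HT-1080 cells in 5% FBS RPMI. %Activity scaled between DMSO wells and cell-free media wells, with curves fitted and assigned curve classes.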
The depositor's hits bear a star; i = inactive; ? = inconclusive; · = no result shown; ! = repeats disagree. The list is not random: actives were taken first. Their share in the collection is about 6.2%. Calls come from the whole dose curve; as a rule, active = well fitted curve in the direction sought with a large enough effect; inconclusive = small, poorly fitted or top-dose-only effect, or another doubt; inactive = no such curve, though single readings can be large; an effect the other way counts as inactive or inconclusive. Potency is the fitted concentration of half-maximal effect.

SMILES | KB-3-1 tox | ATXN2 expr inh | S2 tox | HT1080-NT tox | KB-V1 MDR tox | HT1080 IDH1KD tx
CCN(CC)CCNC(=O)c1ccc(-c2nc(CN3CCc4ccccc43)c(C)o2)cc1 | i | ? | ? | · | ? | ·
CCc1cc(C(=O)N/N=C/c2ccc(OC)cc2)c2ccccc2n1 | ? | -16.3% | i | ? | ? | ?
O=c1c2cc(N3CCOCC3)ccc2[nH]c(=S)n1CCCN1CCCCCC1 | i | · | · | -11.9% | i | -5.2%
N#CCSc1nnc2sc3ccccc3n12 | i | -10.0% | i | 1.6% | i | 5.0%
CCc1sc(N2C(=O)C3C4CCC(C4=C(C)C)C3C2=O)nc1-c1ccccc1 (configuration not stated) | i | 7.4% | i | -28.0% | 11.6µM* | -22.3%
O=[N+]([O-])c1ccc2c([N+](=O)[O-])ccc3c2c1CC3 | i | · | ? | -5.4% | ? | -4.3%
COc1ccc(NC(=O)c2ccc(CN3CCc4ccccc4C3)cc2)cc1OC | ? | 0.0% | i | -24.3% | 8.2µM* | -16.7%
Cc1ccccc1C1N=C2Oc3ccccc3C=C2C(=O)N1 (configuration not stated) | 7.31µM* | -3.9% | · | -16.9% | 4.11µM* | -5.9%
Cc1c(Cl)cccc1NC(=O)C(C)N(c1ccccc1)S(C)(=O)=O (configuration not stated) | i | -7.3% | i | · | i | ·
CCN(CC)c1ccc(C(=O)NNC(=O)CN2C(=O)NC(C)(c3ccccc3)C2=O)cc1 (configuration not stated) | i | 18.5% | i | -12.9% | i | 0.8%
COc1ccc(Nc2cc(C)nc3nc(C)nn23)c(OC)c1 | i | -6.5% | i | 1.7% | i | 0.7%
Cc1sc2ncnc(NCc3ccco3)c2c1C | 6.51µM* | ? | i | -1.2% | 2.59µM* | -3.8%
O=S(=O)(N/N=C/c1ccccc1OCc1ccc(Cl)cc1)c1ccccc1 | ? | 24.1% | i | ? | 16.4µM* | -12.1%
O=C(c1cccs1)N1N=C(c2ccccc2)CC1c1ccccc1O (configuration not stated) | i | 4.9% | i | -27.6% | i | -22.2%
COc1cc(C(=O)Nc2cc(C)c(O)c(-c3nc4cc(Cl)ccc4o3)c2)cc(OC)c1OC | 7.31µM* | -21.1% | i | · | i | ·
CCN(CC)CCNC(=O)c1ccc(NC(=O)c2ccc(C(=O)c3ccccc3)cc2)cc1 | i | ? | i | 20.6µM* | i | 20.6µM*
COc1ccccc1C(=O)NC(CCSC)C(=O)NCC(c1ccco1)N(C)C (configuration not stated) | i | -3.1% | i | -0.7% | 18.4µM* | -1.3%
CC(=O)N1CCN(c2cc(N3CCc4ccccc4C3)c(F)cc2[N+](=O)[O-])CC1 | i | ? | ? | ? | 18.4µM* | ?
Cc1ccc(C(=O)Nc2cccc(C(=O)O)c2)cc1S(=O)(=O)N1CCCCC1 | i | 12.6µM* | i | -6.2% | i | -1.8%
CN1CCN(c2ccc(NC(=O)c3cccc(OCc4ccccc4)c3)cc2)CC1 | i | 2.5% | i | 20.6µM* | i | 18.4µM*
Cc1[nH]c2ccc(C(=O)OC(C)C(=O)NCc3ccccc3)cc2c1C (configuration not stated) | 16.4µM* | -16.3% | ? | ? | 16.4µM* | ?
CCOC(=O)[C@]12CCCC=C1N(CCc1ccc(OC)c(OC)c1)C(=O)[C@H](CC(=O)N1CCSCC1)C2 | i | · | · | 14.0% | ? | 20.8%
O=C(COC(=O)/C=C/c1cccc(C(F)(F)F)c1)Nc1ccc(Cl)cn1 | i | 5.5% | i | 8.6% | ? | 12.6%
CCN(CC(=O)Nc1ccccc1C(F)(F)F)C(=O)c1ccc(N2CCCC2=O)cc1 | i | · | ? | -2.3% | i | 0.5%
Fc1ccc(C(c2nnnn2C2CCCC2)N2CCN(Cc3ccccc3)CC2)cc1 (configuration not stated) | i | 2.2% | ? | 0.8% | 3.66µM* | 11.2%
SMILES | KB-3-1 tox | ATXN2 expr inh | S2 tox | HT1080-NT tox | KB-V1 MDR tox | HT1080 IDH1KD tx
COc1ccc(Nc2nc(-c3cccs3)nc3ccccc23)c(OC)c1 | ? | 1.4% | i | -24.3% | ? | -25.5%
COc1ccc(N2CCN(CCCNC(=O)C3(S(=O)(=O)c4ccc(Cl)cc4)CC3)CC2)cc1 | i | 1.2% | i | 2.0% | 9.2µM* | 4.7%
Cc1ccc2[nH]c3c(NCc4ccco4)ncnc3c2c1 | 13µM* | -15.6% | i | -8.3% | 18.4µM* | -21.4%
Cc1nnc(-c2ccccc2)c(=O)n1/N=C/c1c(O)ccc2ccccc12 | ? | ? | i | ? | 2.91µM* | ?
CCOc1ccc(N2CC(c3nc4ccccc4n3CCCOc3ccccc3)CC2=O)cc1 (configuration not stated) | i | ? | · | · | i | ·
COc1ccc(S(=O)(=O)N2CCN(C)CC2)cc1 | i | -17.9% | i | 0.6% | i | 1.2%
CNC(=S)N/N=C/c1ccccc1Cl | i | 10.7% | i | 2.9% | i | 6.4%
Cc1ccc(NC(=O)C2(C)CCN2C(=O)Cc2ccccc2)cc1C (configuration not stated) | i | -3.8% | i | 9.2% | i | 5.9%
O=C(C1CCCCC1)N1C[C@@H](O)[C@H](n2cc(-c3ccc(F)cc3)nn2)C[C@@H]1c1ccccc1 | 18.4µM* | -11.1% | ? | ? | i | ?
CS(=O)(=O)N1CCC(N2CCN(Cc3ccccc3)C(=O)C2=O)CC1 | i | -4.6% | i | · | i | ·
O=S1(=O)N=C(Oc2ccccc2C(F)(F)F)c2ccccc21 | i | · | · | · | ? | ·
O=C(Nc1ccc(N2CCN(C(=O)c3ccco3)CC2)c(Cl)c1)c1c(F)c(F)c(F)c(F)c1F | ? | 28.2µM* | ? | -6.6% | i | -8.4%
COc1ccc(OC)c(C2=CC(=O)C[C@H](c3ccc4c(c3)OCO4)C2)c1 | 10.3µM* | -19.6% | i | ? | ? | ?
c1cncc(-c2nc(NCCCN3CCOCC3)c3c4c(sc3n2)CCC4)c1 | ? | · | i | 18.4µM* | i | ?
Cc1ccc2c(c1)nnn2C1CCN(S(=O)(=O)c2ccc(C(=O)N(C)C)cc2)CC1 | ? | 0.0% | i | 0.0% | 9.2µM* | -14.3%
COc1ccc(CN2CCC3(CCC(CNC(=O)c4ccnn4C)O3)CC2)c(C)c1C (configuration not stated) | · | · | i | · | · | ·
CC(=O)c1cccc(N2C(=O)C3C4CCC(C4=C(C)C)C3C2=O)c1 (configuration not stated) | i | 3.2% | i | -9.6% | 18.4µM* | -6.7%
